The values that follow come from ChEMBL document CHEMBL4513216, “Probing the Open Global Health Chemical Diversity Library for Multistage-Active Starting Points for Next-Generation Antimalarials” (ACS Infect Dis, 2020).

About 8,600 (12%) of roughly 69,000 compounds showed an effect of 50% or more. The sample as a whole holds a higher share of strong results than the screen did.

This assay relates to Plasmodium berghei. As to the kind of experiment: Screen against P. berghei liver stage (PbLuc), transformed with Luciferase, at 10uM. To be noted: tested at 10 uM. Format: functional, HepG2.
Regarding `CCC1(CC)CC(=O)N(CC(O)c2ccc(F)cc2)C1=O` (stereo not drawn), the INHIBITION is reported as -15%. The figure for `O=C(O)C1(Oc2ccc3c(c2)OCO3)CCN(C2CCOCC2)CC1` is 31.9%; for `Oc1ccc(N(CCc2ccccc2)CCn2cncn2)cc1` it is 44%; for `CC(C)(C)n1cc(NC(=O)C2CN(Cc3ccccc3)CCO2)cn1` (stereo not drawn) it is -43.3%. Turning to `Cc1nn(C)cc1C(C)Nc1ncnc2sccc12` (stereo not drawn), the INHIBITION was found to be 27.5%. Consider `COc1cc2c(cc1CNC(Cc1cccs1)c1nccs1)OCO2` (stereo not drawn), for which the INHIBITION was 20.07%. With `Cc1ccc(C)c(C(=O)Nc2ccc(OC3CCN(C)CC3)cc2)c1`, the INHIBITION is 55.8%. For the compound `CC(C)c1nc2c(n1C)CCN(CC(=O)Nc1nncs1)C2`, the INHIBITION was -12.2%.

With `CCC(CO)N(C/C(C)=C/c1ccco1)Cc1ccccn1` (stereo not drawn), the INHIBITION was 8.64%. Regarding `CCc1ccc(C2CC(=O)Nc3cc(OC)c(NS(C)(=O)=O)cc32)o1` (stereo not drawn), the INHIBITION came to 61.5%. As to `Cn1cc(-c2ncnc3c2CCN(C(=O)c2cscn2)CC3)cn1`, the INHIBITION is 14.6%. The figure for `Cc1ccccc1C1(C(=O)NCCN2CCC(C)CC2)CCOCC1` is 55.1%; for `CN(C)CC1(O)CCCN(C(=O)Cc2ccc(Cl)c(Cl)c2)C1` (stereo not drawn) it is 52.2%; for `Cc1nc(-c2cc(C(=O)NCCN3CCOCC3)c3ccccn23)cs1` it is -11.6%. The figure for `Cc1ccoc1C(=O)N1CC[C@H]2C[C@H](c3nnc(C4CC4)o3)O[C@@H]2C1` is 54.8%.

As to `COc1cccc2c1OCC(NC(=O)NCCC(N)=O)C2` (stereo not drawn), the INHIBITION is 15.1%. Regarding `Cc1cccc(-c2nccnc2C2CCCN(C)C2)c1` (stereo not drawn), the INHIBITION is 16.105%. Take `COCC1CC2(CCN(Cc3cccnc3)CC2)CN1c1ncccn1` (stereo not drawn): the INHIBITION was 22.2%. Turning to `CCN1CCN(Cc2ccnc(-c3cccnc3)n2)CC1`, the INHIBITION is recorded as 46.1%. With `O=C(O)CC1COCCN1CCCc1ccccc1` (stereo not drawn) the figure was 56.2%; with `Cn1ncc2c1CCCC2NCc1cc(Br)cs1` (stereo not drawn), 31.1%.

Consider `CCN1CCOCC2(CCCN(C(=O)c3ccccc3F)C2)C1` (stereo not drawn), for which the INHIBITION is -60.3%. On to `Cc1ccc(S(=O)(=O)c2ncccc2CN2CCOCC2)cc1`, for which the INHIBITION is given as 37.8%. `O=C(C1CCC1)N1CC[C@H](O)[C@@H]1Cc1cccnc1`: the INHIBITION came to 32.1%.

As to `CCOC(=O)CC1CCCCN1C(=O)c1cc(C)on1` (stereo not drawn), the INHIBITION was 17.5%. The figure for `CNC(=O)c1cccc(CNC(C)c2cc(Cl)ccc2OC)c1` (stereo not drawn) is 18.9%; for `CC(C)(C)CN(CCC#N)C(=O)c1cccc(CN2CCCC2)c1` it is -38.2%.

As for `CCc1nc(C)sc1CN1CC[C@@](O)(CCOC)[C@H](C)C1`, the INHIBITION is given as 21.8%. The figure for `Cc1nc(C)n(C2CCCN(C(=O)c3cncnc3C)C2)n1` (stereo not drawn) is 1.563%; for `CCOCC1CN(Cc2nccs2)Cc2nn(CC3CC3)cc21` (stereo not drawn) it is 11.4%; for `C[C@@H]1CN(CCc2ccccc2)C[C@]12CCN(CC(=O)N(C)C)C2=O` it is -29.5%. With `CCCc1cc(C(=O)N2CCCC(n3ccnc3C)C2)[nH]n1` (stereo not drawn) the figure was 10.8%.

Turning to `CCC(O)Cn1cc(C2=CCN(Cc3ccc(OC)cc3)CC2)cn1` (stereo not drawn), the INHIBITION is given as -8.97%. With `Cc1cc(C(F)(F)F)nc(C2CCCN2S(C)(=O)=O)n1` (stereo not drawn) the figure was 20.2%. With `COc1cccc(CN2CCCC3(CCN(C(=O)c4ccco4)C3)C2)c1` (stereo not drawn) the figure was 69.1%. With `CC(CO)CN(Cc1ccccc1)Cc1c[nH]cn1` (stereo not drawn) the figure was 9.55%; with `Cc1cc(C(=O)N2CCc3nnc(N(C)C)cc3C2)c(C)n1C1CC1`, 19.4%; with `CN(Cc1noc(C2CC2)n1)C1CCN(CCn2cccn2)C1` (stereo not drawn), -45.6%. For the compound `Cc1cc(CNCC2(O)CCOCC2)ccc1F`, the INHIBITION came to 76.8%.

As to `O=C1NCCCC1NC(=O)C1(c2cccc(Cl)c2)CCC1` (stereo not drawn), the INHIBITION is -2.27%. With `c1cnc(N2CCOC3(CCN(CC4CCOC4)CC3)C2)nc1` (stereo not drawn), the INHIBITION amounted to 8.64%. With `CNC(=O)c1cc2c(nc1N(C)C)CCN(c1ncccn1)CC2` the figure was 63.8%. With `O=C(C1CCC1)N1CCC2(CCN(Cc3cccc(F)c3)CC2)CC1` the figure was 45.7%. With `O=C(O)c1cccc(CN2CCC(c3ccnc4ccnn34)CC2)c1` the figure was 28%; with `CC(CCc1ccccc1)NC(=O)CNCCCN(C)C` (stereo not drawn), 52.5%; with `O=C(O)C1(Cc2ccc(-c3cccs3)cc2)CCNC1` (stereo not drawn), 35.55%. Take `Cc1cc(NC(=O)C(C)NCCn2cccn2)no1` (stereo not drawn): the INHIBITION turned out to be 58.9%. With `Cc1ccc(C(=O)Nc2nc(C)no2)cc1` the figure was 23.7%; with `Cc1nn(C)c2cnn(CC(=O)NCc3ccc(F)cc3)c12`, 44.9%. The figure for `NC(=O)c1cccc(C2CCN(c3ncccn3)CC2)n1` is 52.7%; for `Cc1n[nH]c(C)c1C1COCCN1C(=O)Cc1cccc(F)c1` (stereo not drawn) it is 16.8%; for `CN1CCN(c2ccc(NC(=O)c3cccs3)c(C(F)(F)F)c2)CC1` it is -29%.

Turning to `Cc1nn(C)c(Cl)c1C1CCCN1CC(=O)Nc1cccnc1` (stereo not drawn), the INHIBITION is 21.6%. In the case of `CC(=O)N1CC2(CCN(C(=O)c3ccc4c(c3)OCCO4)CC2)C1`, the INHIBITION is recorded as -38.1%.

Regarding `O=C(c1ccoc1)N1CC[C@@H]2[C@@H](CC1)OCCN2c1cccnc1`, the INHIBITION was 45.8%.

For the compound `Cc1ccc(OC2(C(=O)NC(C)Cc3ccncc3)CCNCC2)cc1` (stereo not drawn), the INHIBITION is recorded as 26.7%.

`COc1ccc(C2SCC(=O)Nc3ccsc32)cc1OC` (stereo not drawn): the INHIBITION is given as 3.68%. With `COCC(=O)N1CCN(C(=O)c2scnc2C)CC1` the figure was 21.3%; with `O=C(NCc1ccc2nonc2c1)C1CCN(C(=O)C2CCC2)CC1`, -119%; with `Cc1cnn(CCNCc2nnc(C3CC3)o2)c1`, 21.2%. For `CN1CCC(Cc2noc(-c3cccc(Oc4ncccn4)c3)n2)CC1`, the INHIBITION was -0.529%. With `Cc1cc(Oc2ccccc2F)nc(C2CCCCN2)n1` (stereo not drawn) the figure was 10.9%; with `CC(CO)NC(=O)c1ccc(NCc2ccccc2)cc1` (stereo not drawn), 19.8%; with `Cc1nc(CN2C(=O)CC[C@@H]3[C@H]2CCN3C(=O)c2ccccn2)cs1`, 48.6%. With `CCOCc1nn(CC2CC2)c2c1CN(Cc1ccco1)CC2` the figure was 12.4%; with `O=C(CCc1nccs1)N1CCN(c2ccc(Cl)cn2)CC1`, 35.3%. Consider `Cc1ccc(CCNC(=O)Cn2nc(C)n(Cc3ccccc3)c2=O)o1`, for which the INHIBITION is reported as 13.6%. With `CC(C)N(Cc1ccccn1)S(=O)(=O)N1CCCC1c1ccco1` (stereo not drawn) the figure was 7.515%; with `COC1C[C@@H]2CN(C(=O)Cc3ccc(C)s3)C[C@@H]2C1` (stereo partly drawn), -34.45%. The figure for `Cc1noc(C2CCCN(C(=O)CCCNc3ncccn3)C2)n1` (stereo not drawn) is 8.535%. With `Cc1cccc(COC[C@@H]2CC[C@H]3[C@H](CCN3C(=O)CC3CC3)O2)n1`, the INHIBITION is on record as 24.1%. Turning to `COC(=O)C(c1cc(F)ccc1F)N(C)C(=O)c1ccccn1` (stereo not drawn), the INHIBITION is recorded as 36.1%. For the compound `CS(=O)(=O)N1C[C@H]2CCC[C@@]2(COCC2CCOCC2)C1`, the INHIBITION is 5.36%.

Regarding `CNS(=O)(=O)CC(=O)N(Cc1c(F)cccc1Cl)C1CC1`, the INHIBITION was found to be 17.1%. The figure for `COc1c(CNCc2cccnc2N2CCOCC2)c(C)nn1C` is -7.7%; for `Cc1[nH]c(=O)[nH]c(=O)c1CN1CCCC(CCc2ccccc2F)C1` (stereo not drawn) it is 19.7%; for `COCCCN1Cc2cccc(NC(=O)c3cc(F)cc(F)c3)c2C1` it is 45.7%. Take `Cc1nc(N(C)CCN(C)C)c2cnn(C)c2n1`: the INHIBITION came out at 29.2%. Consider `Cc1ccoc1CNCc1nnc2n1CC(C(F)(F)F)CC2` (stereo not drawn), for which the INHIBITION turned out to be 52.6%. With `CNc1nc(C(=O)N2CCC3(CCCN(CCOC)C3=O)C2)cs1` (stereo not drawn), the INHIBITION is on record as 36.2%. The figure for `CC1CCN(C(=O)[C@@H]2C[C@H]3OCC[C@H]3N(Cc3ccoc3)C2)CC1` is 59%; for `O=C(COCc1ccccc1Cl)N1CCCC(n2ccnc2)C1` (stereo not drawn) it is 17.5%; for `Cc1nocc1C(=O)N1CCCC2(CCN(c3ccsc3)C2=O)C1` (stereo not drawn) it is -107%. The figure for `CN1CCC(N(C)C(=O)c2cnn(-c3cc(F)ccc3F)c2N)CC1` is 39.2%; for `CCC(=O)N1CCC2(C=C(C(=O)N3CCCC3)c3ccccc32)CC1` it is 34.9%; for `Cc1cncc(NC(=O)c2ccc(CN3CC[C@H](O)C3)cc2)c1` it is 87.5%. For `Cc1ncsc1C(=O)NCCNC(=O)c1cccs1`, the INHIBITION is given as 10.2%. The figure for `Cc1ccc(NC2CCCN(C3Cc4ccccc4C3)C2)nn1` (stereo not drawn) is 34.9%. `NC(=O)N1C[C@H](NC(=O)c2cscn2)[C@@H]2OCCC[C@@H]21`: the INHIBITION is recorded as 60.2%. As for `Cc1nonc1-c1nc(C(C)C)nn1-c1ccc2c(c1)OCO2`, the INHIBITION is 82%. With `Cc1ccccc1C(C#N)NC(=O)CCCOc1cccnc1` (stereo not drawn) the figure was 31.2%; with `NC(=O)NCCC(=O)N1CCC(c2cc(Cc3ccccc3)n[nH]2)CC1`, -5.22%; with `COC(=O)CN1CCCn2nc(CCC(=O)N3CCCC3)cc2C1`, 32.4%. Consider `N#Cc1cnc2ccccc2c1N1CCC(C(=O)O)CC1`, for which the INHIBITION is reported as 35.7%. The figure for `Cn1ccc(CN2CCN(CC3CC3)CC2)cc1=O` is 21.5%. Take `O=c1cc2c(nn1CN1CCN(c3ccccc3)CC1)CCCC2`: the INHIBITION is recorded as 38.9%. With `COc1cc2c(nn1)CCN(Cc1nnc(Cc3ccccc3)o1)C2` the figure was 88.5%; with `O=C(CS(=O)(=O)C1CCCC1)NC1CCc2nccn2C1` (stereo not drawn), 19.2%; with `CCN(CC)S(=O)(=O)c1csc(C(=O)N2CCC(C(N)=O)CC2)c1`, 49.9%. The figure for `COc1ccccc1OCC(=O)NS(=O)(=O)c1cc(F)ccc1F` is 5.14%; for `CSCCC(=O)N1CCN(CC(C)O)CC1` (stereo not drawn) it is 68.2%; for `COCCC(=O)N1CC2(CCN(Cc3ccncc3)CC2)C1` it is 47.4%.

In the case of `CSc1ccc(CNC2CCN(CCc3ccncc3)CC2)cc1`, the INHIBITION amounted to 16.1%. In the case of `Cc1cc(CN2CCCC(NS(C)(=O)=O)C2)ccc1-n1cncn1` (stereo not drawn), the INHIBITION is -3.14%. Take `COc1cc(C)c(S(=O)(=O)CC(=O)N(C)C(C)C)cc1OC`: the INHIBITION is listed as 11.5%. As to `CC(NC(=O)N1CCCN(Cc2cccs2)CC1)c1cccnc1` (stereo not drawn), the INHIBITION is listed as 6.92%. Consider `Cc1cc(F)c(S(=O)(=O)Nc2ccn(CCCC#N)n2)cc1F`, for which the INHIBITION was found to be 30.5%.

As for `O=C(CCn1ccc2ccccc21)N1CCN(Cc2cccnc2)CC1`, the INHIBITION is given as 64.9%.
